This note sets out measurements from PubChem BioAssay (NCI).

The panel holds about 83,000 compounds, 20% with a hit somewhere; the sample as a whole holds those more often.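 Interpretation: 100, growth as untreated; towards 0, rising growth inhibition; 0, no net growth; 0 to -100, cell death. Compounds scoring below 10 were considered active.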 Unmarked numbers belong to inactive results. Calls of active or inactive are those of the source.

One assay concerns T-47D breast. The assay is described as follows: NCI-60 one-dose screen, 48 h (100 = growth as untreated, 0 = no growth, -100 = all killed). The conditions noted are these: 10 µM.
Take `CC1=CC2OC34COC3CC(OC(=O)C(F)(F)F)C4(C)C2(C)CC1` (centres undefined): the growth is 94.2%.
On the same count and under the same terms, the value for `CCCCOCCOCCOCc1cc2c(cc1Br)OCO2` was 88%; that for `CCCCCCCCCCN=C(c1ccc(N(C)C)cc1)c1ccc(N(C)C)cc1` was 20.7%; that for `COc1cccc2c1C(=O)c1c(O)c3c(c(O)c1C2=O)C[C@@](O)(C(=O)COC(=O)c1cccnc1)C[C@@H]3OC1CC(N)C(O)C(C)O1` (some centres undefined) was -2.37% (active).
The same measure, in the same setting: the result for `COc1ccc(/C(=C/c2cc(OC)c(OC)cc2[N+](=O)[O-])C(=O)O)cc1` reads 94.8%; that for `Nc1ccccc1NC(=O)CCCCCCC(=O)Nc1ccc2c(c1)/C(=C/c1ccc[nH]1)C(=O)N2`, 37.9%.
In the case of `CCOC(=O)c1c(C)n(-c2ccc(Cl)cc2)c2ccc(OC(=O)/C=C/c3ccccc3)cc12`, the growth was 82.7%.
The same measure, in the same setting: the result for `Cc1nnc2c3nnc(-c4ccc(Cl)cc4)n3c3ccccc3n12` reads 105%.
On the same count and under the same terms, the value for `CCOc1ccc2c(c1)CC[C@@H]1[C@@H]2CC[C@]2(C)[C@@H](O)[C@@H](O)C[C@@H]12` was 93.8%; that for `COC(=O)[C@]12CC[C@@H](C)[C@H](C)[C@@H]1C1=CC[C@@H]3[C@@]4(C)CC(=O)[C@H](O)[C@@](C)(CO)[C@@H]4C(=O)C[C@@]3(C)[C@]1(C)CC2` was -15.8% (active); that for `CCCCn1c(=O)[nH]c2c(c1=O)C(c1ccc(Cl)cc1)c1c([nH]c(=O)n(CCCC)c1=O)N2` was 73.3%.
On the same count and under the same terms, the value for `CCC(CCNc1cc(OC)cc2cccnc12)CN1C(=O)c2ccccc2C1=O` (centres undefined) was 32.7%; that for `COc1ccc(C(=O)c2sc3nc(-c4cccs4)ccc3c2N)cc1OC` was 25.3%.
With `O=C/C=C/c1ccc([N+](=O)[O-])cc1Cl`, the growth is 86.4%.
The same measure, in the same setting: the value for `C/C(=N\NC(=O)c1sc(=S)n(C)c1N)c1cc2ccccc2o1` was 78.2%; that for `Cc1ccc(-c2cc(C(=O)Nc3ccc(S(=O)(=O)N4CCCCC4)cc3)[nH]n2)c(O)c1` was 33.8%; that for `CC(=O)OC1Oc2ccccc2-c2oc(=O)c(-c3ccc(F)cc3)cc21` (centres undefined) was 77.2%.
Turning to `COc1ccc(Nc2nc(NCc3ccccc3)c3ccccc3n2)cc1`, the growth is 45.6%.
Take `CCOC(=O)c1c(O)c2cc(-c3ccccc3)nc(OCC)c2c(=O)n1C`: the growth is 94.7%.
Same read-out and setting: the result for `COc1ccc(-c2nnc(SCC(=O)c3ccccc3)o2)cc1` reads 86.3%.
The same measure, in the same setting: the value for `CC(=O)Oc1c(C)c(C)c2c(c1C)CCC(C)(CC(=O)OCCCCCCCCCCC[P+](c1ccccc1)(c1ccccc1)c1ccccc1)O2` (centres undefined) was -64.1% (active).
Same read-out and setting: the value for `Cc1ccccc1[P+](Cc1ccccc1)(c1ccccc1)c1ccccc1` was -3.4% (active).

For another assay, the system named is BT-549 breast. The description is as above. The conditions noted are these: 10 µM.
In the case of `CCCOCC(O)CNCCN` (centres undefined), the growth is 110%.
On the same count and under the same terms, the value for `CCCC(C)c1ccc(OCCCCCCN2CCNCC2)cc1` (centres undefined) was 76.5%.
On the same count and under the same terms, the value for `Nc1cc(O)cc(O)c1` was 105%; that for `Cc1cc(C(C)(C)CC(C)(C)C)ccc1OCCOCC[N+](C)(C)Cc1ccccc1` was -99% (active).
Turning to `CC(C)c1[nH]nc2c(NCc3ccc(-c4ccccn4)cc3)nc(SCCN)nc12`, the growth is -32% (active).
Same read-out and setting: the result for `CC(=O)c1c(O)cc2c3c1OC(C)(C)C1CCC(C)(CC31)O2` (centres undefined) reads 90.8%; that for `CN(C)CCCN1c2ccccc2Sc2ccc(C(F)(F)F)cc21`, 25.7%.
Still for that read-out and setting: the result for `CNC(=O)c1cc(Oc2ccc(NC(=O)Nc3ccc(Cl)c(OC4CCCCC4)c3)c(F)c2)ccn1` reads 72.6%; that for `O=C(Nc1cccc(F)c1)Nc1cccc(Cl)c1`, 104%; that for `CCN(CC)CC(O)CNc1ccnc2cc(Cl)c(Cl)cc12` (centres undefined), 88.9%.
Still for that read-out and setting: the result for `CCCCCCOc1ccc(/C=C/C(=O)c2ccc(B(O)O)cc2)cc1` reads 35.2%; that for `CC1(C)CC(OCCCC[P+](c2ccccc2)(c2ccccc2)c2ccccc2)CC(C)(C)N1O`, 17.3%.
Turning to `Fc1cc(-c2ncc(-c3cc(F)c(F)c(F)c3)c(NC3CCCCCC3)n2)cc(F)c1F`, the growth was 103%.
As to `COc1c(C)c(C)c(OC)c2c1[nH]c(=O)c1c3cccnc3cn21`, the growth was 124%.
Still for that read-out and setting: the value for `CC1(C)CCc2cc(-c3ccn(S(=O)(=O)c4ccc(Cl)cc4)n3)ccc2O1` was 88.8%.
Turning to `O=C(NC1CCCC1)c1ccc(N2CCC(NCc3cccc(C(F)(F)F)c3)CC2)cc1`, the growth is 89.3%.
Still for that read-out and setting: the result for `CC1=CC2OC34COC3CC(OC(=O)C(F)(F)F)C4(C)C2(C)CC1` (centres undefined) reads 95.9%; that for `CCCCOCCOCCOCc1cc2c(cc1Br)OCO2`, 110%; that for `CCCCCCCCCCN=C(c1ccc(N(C)C)cc1)c1ccc(N(C)C)cc1`, 38.1%.
For the compound `COc1cccc2c1C(=O)c1c(O)c3c(c(O)c1C2=O)C[C@@](O)(C(=O)COC(=O)c1cccnc1)C[C@@H]3OC1CC(N)C(O)C(C)O1` (some centres undefined), the growth was 5.42% (active).
Same read-out and setting: the result for `COc1ccc(/C(=C/c2cc(OC)c(OC)cc2[N+](=O)[O-])C(=O)O)cc1` reads 111%; that for `Nc1ccccc1NC(=O)CCCCCCC(=O)Nc1ccc2c(c1)/C(=C/c1ccc[nH]1)C(=O)N2`, 22%; that for `CCOC(=O)c1c(C)n(-c2ccc(Cl)cc2)c2ccc(OC(=O)/C=C/c3ccccc3)cc12`, 82.2%.
Same read-out and setting: the value for `Cc1nnc2c3nnc(-c4ccc(Cl)cc4)n3c3ccccc3n12` was 91.5%; that for `CCOc1ccc2c(c1)CC[C@@H]1[C@@H]2CC[C@]2(C)[C@@H](O)[C@@H](O)C[C@@H]12` was 119%; that for `COC(=O)[C@]12CC[C@@H](C)[C@H](C)[C@@H]1C1=CC[C@@H]3[C@@]4(C)CC(=O)[C@H](O)[C@@](C)(CO)[C@@H]4C(=O)C[C@@]3(C)[C@]1(C)CC2` was -31.4% (active).
Regarding `CCCCn1c(=O)[nH]c2c(c1=O)C(c1ccc(Cl)cc1)c1c([nH]c(=O)n(CCCC)c1=O)N2`, the growth was 100%.
On the same count and under the same terms, the result for `COc1ccc(C(=O)c2sc3nc(-c4cccs4)ccc3c2N)cc1OC` reads 48.9%.
As for `O=C/C=C/c1ccc([N+](=O)[O-])cc1Cl`, the growth was 106%.
The same measure, in the same setting: the value for `C/C(=N\NC(=O)c1sc(=S)n(C)c1N)c1cc2ccccc2o1` was 87.2%; that for `Cc1ccc(-c2cc(C(=O)Nc3ccc(S(=O)(=O)N4CCCCC4)cc3)[nH]n2)c(O)c1` was 67.4%.
Still for that read-out and setting: the result for `CC(=O)OC1Oc2ccccc2-c2oc(=O)c(-c3ccc(F)cc3)cc21` (centres undefined) reads 80.6%; that for `COc1ccc(Nc2nc(NCc3ccccc3)c3ccccc3n2)cc1`, 82.9%.
As for `CCOC(=O)c1c(O)c2cc(-c3ccccc3)nc(OCC)c2c(=O)n1C`, the growth is 133%.
On the same count and under the same terms, the value for `COc1ccc(-c2nnc(SCC(=O)c3ccccc3)o2)cc1` was 74.9%; that for `CC(=O)Oc1c(C)c(C)c2c(c1C)CCC(C)(CC(=O)OCCCCCCCCCCC[P+](c1ccccc1)(c1ccccc1)c1ccccc1)O2` (centres undefined) was -91.4% (active).
In the case of `Cc1ccccc1[P+](Cc1ccccc1)(c1ccccc1)c1ccccc1`, the growth was 10.3%.
